RN4220 kill – S. aureus RN4220 growth inhibition; OD600, 16 h; inhibition, % (no concentration beside the values); 330,000 compounds, 0.33% hits; AID 1259311; in the data active means inhibition above about 85%;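 further: plate controls were untreated cells for no effect and reference antibiotic for full effect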
PfHsp40 yeast – restores yeast growth despite PfHsp40 toxicity; S. cerevisiae expressing PfHsp40, growth rescue, ATP luminescence; growth rescue, % at 12.5 µM; 340,000 compounds, 0.68% hits; AID 504582; in the data active means growth rescue above about 28%, passing the limit was not always enough; inconclusive means no clear call, values can overlap the other calls;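 further: yeast W303a lacking pdr1 and pdr3 grown in galactose medium; growth measured after three days at 30 °C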
Y pestis TopoI – inhibitors of Yersinia pestis topoisomerase I; Y. pestis Topo-I cleavage product accumulation, plate reader; 360,000 compounds, 0.064% hits; AID 504884; activity, % at 10 µM; in the data active means activity above about 50%, passing the limit was not always enough; inconclusive means no clear call, values can overlap the other calls
ugtP null kill – growth inhibition of S. aureus ugtP deletion strain; 330,000 compounds, 0.54% hits; S. aureus RN4220 ugtP deletion, OD600 growth, 16 h; growth inhibition, % (test concentration not listed); in the data active means growth inhibition above about 68%;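 further: plate controls were untreated wells for no effect and antibiotic for full effect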
PrP UTR inh – suppresses PrP 5' UTR mRNA reporter expression; cell-based PrP 5' UTR mRNA reporter, plate reader; 340,000 compounds, 0.35% hits; AID 488862; inhibition, % (concentration not given with the values); in the data active means inhibition above about 52%; further: 0 = median of the neutral control wells
BJeLR lethal – BJeLR cell viability loss. BJeLR (HRASV12) viability, CellTiter-Glo ATP luminescence, 48 h. inhibition, % (test concentration not listed). 300,000 compounds, 0.17% hits; in the data active means inhibition above about 50%; inconclusive means no clear call, values can overlap the other calls
PrP UTR cherry – prion 5' UTR mRNA inhibition, cherry-pick retest | shares compounds with PrP UTR inh | inhibition, % at 2.5 µM | 1,100 compounds, 48% hits | cell-based prion protein 5' UTR reporter, plate reader; in the data active means inhibition above about 54%; inconclusive means no clear call, values can overlap the other calls
Starred values were filed as active, the others as inactive; ? = inconclusive; . = not tested or not shown. Sampled rows, rich in hits. Any-hit rate of the full collection: about 1.4%.

SMILES	RN4220 kill	PfHsp40 yeast	Y pestis TopoI	ugtP null kill	PrP UTR inh	BJeLR lethal	PrP UTR cherry
CCOC(=O)c1[nH]c2c(c1C)C(=O)CC(c1ccco1)C2 (stereo not drawn)	3	-1	5	12	61*	42	93*
CCOC(=O)C(O)C(O)c1cccc(C(O)C(O)C(=O)OCC)c1 (stereo not drawn)	4	.	.	5	.	.	.
Cc1cc[n+](CC[n+]2ccc(C)cc2)cc1	7	1	6	4	-5	-9	.
COP(=O)(OC)C(C=O)=NNc1ccc([N+](=O)[O-])cc1	3	.	.	8	.	.	.
Cc1cccnc1Sc1c([N+](=O)[O-])ncn1C	1	-1	1	-2	-39	0	.
COC1C(C)OC(OC2CC(C)(O)Cc3cc4c(c(O)c32)C(=O)c2c(O)cc3c(c2C4=O)OC2OC3(C)C(O)C(N(C)C)C2O)C(OC)C1(C)OC (stereo not drawn)	.	5	-15	.	90*	.	81*
CC=CC1=CC(=O)CC(c2ccc(F)cc2)C1 (stereo not drawn)	-1	.	.	0	.	.	.
O=C(Nc1scc(-c2ccccc2)c1C(=O)O)c1ccccc1Cl	12	1	-4	-11	-2	-7	.
COc1ccc(C(=O)NCCCNC(=O)c2cc3ccccc3[nH]2)cc1OC	3	1	1	-8	78*	-3	-8
Cn1c(=O)c(-c2cccc(Cl)c2)c(O)c2ccccc21	3	0	-7	2	-7	12	.
CCCCN1C(=S)NCC1Cc1cccc2ccccc12 (stereo not drawn)	4	.	.	5	.	.	.
COC(=O)C1=C(c2cc3ccccc3o2)CC2CCC1N2C(=O)NCc1ccc(F)cc1 (stereo not drawn)	3	.	.	11	.	.	.
C=CCn1c(C)cc(C2=NNC(=NC(C)(C)C)SC2)c1C	.	-1	-4	.	65*	7	66*
CC1NC(=O)c2cc([N+](=O)[O-])cc(F)c2NCCCC(C(N)=O)NC(=O)C(CC(N)=O)NC1=O (stereo not drawn)	5	.	.	3	.	.	.
Cc1ccc(C(=O)Cn2nnc(-c3cccs3)n2)cc1	7	0	12	3	-61	-5	.
COc1cc(/C=C/c2ccc3cccc(O)c3n2)cc(Br)c1OC	6	-1	-1	9	-24	48	.
Cc1cc2sc3ccc(C#CC4(O)CCCCC4)cc3c(=O)c2cc1C	-4	1	9	8	92*	4	93*
CCN(C(=O)c1cc2cc(OC)ccc2oc1=O)c1ccccc1	3	-1	9	-1	67*	10	?
COC(=O)[C@@]12CCCN1C(c1ccc(-c3ccc(C(C)=O)cc3)c(OC)c1)C1C(=O)N(C)C(=O)C12 (stereo partly drawn)	7	.	.	2	.	.	.
COc1ccc(C2C=CCN(C(=O)C3CCCC3)CC(=O)N2Cc2ccc(F)cc2)cc1 (stereo not drawn)	6	.	.	-6	.	.	.
Cc1ccc(-c2nnc(SCC(=O)Nc3ccccc3F)o2)cc1	4	-1	4	10	89*	56*	88*
C=CCSc1nnc(NC(=O)CSCc2c(C)noc2C)s1	4	20	0	2	-1	.	.
COc1ccc(S(=O)(=O)N2CCOCC2)cc1NC(=O)CSc1ccccc1	4	1	11	0	-8	-14	.
O=C(NC1CCCCC1)c1n[nH]c2c1CCCCC2	.	-2	9	.	79*	.	59*
Cc1cccc(/C=N/Nc2ccc3ccccc3n2)c1	.	0	-5	.	75*	-3	66*
CC1=CC2OC3CC4OC(=O)C=CC=CC(=O)OCCC(C)C(O)C(=O)OCC2(CC1O)C4(C)C31CO1 (stereo not drawn)	.	.	-6	.	94*	.	97*
C#CCNS(=O)(=O)c1ccc(F)cc1Br	3	-1	-1	2	5	.	.
Cc1ccccc1N=Nc1c(C)[nH]n(-c2ccccc2)c1=O	-1	.	.	1	.	.	.
COC(=O)c1oc2ccc(Br)cc2c1NC(=O)CCCN1C(=O)c2ccccc2C1=O	-2	1	11	-5	57*	-6	-12

Assay outcomes: PubChem BioAssay, several laboratories
